Most compounds without a hit are left out; they make up all but 3.3% or so of the library.
VACV Venus inh: inhibitors of vaccinia virus (Venus reporter). 330,000 compounds, 0.46% hits. Potency, µM (top dose mostly 36.5 µM), for inactives: at the highest dose activity change, negative = inhibition, actives largely listed as inhibitors. AID 720580. Vaccinia virus Venus reporter expression, fluorescence; calls by dose curve; tested in A549 cells; note: nearly all actives have a fitted effect of over 30% in size
VACV mCherry inh: vaccinia inhibition (mCherry reporter) | Vaccinia virus mCherry reporter infection, fluorescence | Potency, µM (titrated, usually from 36.5 µM), without a hit: at the top dose activity change, negative = inhibition, most hits filed as inhibitors | 310,000 compounds, 0.63% hits | AID 720579; calls by dose curve; tested in A549 cells; note: nearly all actives have a fitted effect of over 35% in size
HCV inh: inhibitors of hepatitis C virus infection; Huh7.5.1 HCVcc-Cre infection, luciferase reporter, 44 h; 340,000 compounds, 3.4% hits; Potency, µM (series often up to 41.8 µM), for the others: at the highest dose activity change, negative = inhibition, usual class: inhibitors; active = well fitted inhibition curve with a large enough effect; inconclusive = small, poorly fitted or top-dose-only effect, or another doubt; inactive = no such curve, though single readings can be large or run the other way
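1,000 cells/well; 4 h culture; + compound; + HCVcc-Cre (~0.5 moi); 44 h; luciferase substrate, RT 15 min; read 15 sec.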
The depositor's hits bear a star; i = inactive; ? = inconclusive; . = not tested or not shown; [ ] = remark or other dose. % is set by controls: 0 for no effect and ±100 for the full control effect; potency is the fitted concentration of half-maximal effect.

SMILES	VACV Venus inh	VACV mCherry inh	HCV inh
OC(COc1ccc(Cl)cc1)CN1C2=NCCCN2c2ccccc21 (stereo not drawn)	-44%	.	13µM*
O=C(NCc1ccccc1Cl)c1ccccc1NC(=O)c1nsc2ccccc12	-7%[7.34 µM]	-12%[7.34 µM]	.
COc1cccc(/C=N/N2CCN(C3c4ccccc4-c4ccccc43)CC2)c1O	.	.	-11%
C=C1[C@@H](O)[C@H](Cc2ccccc2)N(Cc2ccccc2Br)S1(=O)=O	10µM*	10µM*	23%[8.37 µM]
COc1ccccc1CNS(=O)(=O)c1ccc(-c2cnc(C3CC3)o2)cc1	-20%	-19%	?
CC(=O)c1cccc(NC(=O)C(C)OC(=O)c2ccc(S(C)(=O)=O)c([N+](=O)[O-])c2)c1 (stereo not drawn)	-17%	-8%	.
COCCCNC(=O)Cc1c(C)c2cc3c(cc2oc1=O)OC(C)(C)CC3	.	.	-16%
CCc1cccc(N2C(=O)N(CC(=O)NCc3cccc(OC)c3OC)c3ccccc3S2(=O)=O)c1	-24%	-17%	.
CNC(=S)N(C)/N=C1/C(=O)N(Cc2c(Cl)cccc2Cl)c2ccccc21	-21%	-15%	13µM*
CC(=O)Nc1ccc(S(=O)(=O)NCc2nc(-c3ccccc3Cl)no2)cc1	-12%	-21%	16%
NNC(=O)c1sc2cc(C(F)(F)F)cnc2c1-c1cccnc1	-5%	-6%	4%
CC(=O)c1cccc(NC(=O)c2cccc(S(=O)(=O)N3CCOCC3)c2)c1	-11%	-11%	-15%
COc1ccc2c(c1)[C@H]1[C@H](CO2)[C@H](c2ccccc2)[C@]2(C)C(=O)Nc3cc(F)ccc3C(=O)N12	-28%	?	-9%[8.37 µM]
O=C(N/N=C\c1ccc(CNS(=O)(=O)c2ccc(Cl)cc2)o1)C(=O)Nc1ccc(Oc2ccccc2)cc1	2%	-12%	13µM*
O=C(Nc1cccc(S(=O)(=O)Nc2ccc(Cl)cc2)c1)c1ccc(Cl)nc1	.	.	1.6µM*
COC1OC(COC(=O)c2ccccc2)C(OC(=O)c2ccccc2)C1OC(=O)c1ccccc1 (stereo not drawn)	.	.	-1%
CC(C)=CCOc1cc2oc(=O)ccc2cc1O	-5%	-16%	.
Cc1oc(-c2ccc(Cl)cc2)nc1CN1CCCC(C(=O)NCc2ccccc2)C1 (stereo not drawn)	-29%	-29%	.
COc1ccccc1Cn1c(C)nc2ccccc21	-7%	i	8%
CC1(C)O[C@H]2[C@@H](O1)[C@@H](C(=O)Nc1ccccc1O)O[C@@H]1OC(C)(C)O[C@@H]12	-12%	-1%	.
CCOC(=O)N1CCN(c2ncnc3scc(-c4ccccc4)c23)CC1	-17%	-14%	8.9µM*
Cc1[nH]c2ccccc2c1/C=C/C(=O)c1ccccc1	-12%	?	?
COc1ccc(-n2c(C)nnc2SCC(=O)N2CCOCC2)cc1	-12%	-21%	7%
CCc1cccc2c(C(O)c3c[nH]c4ccccc34)c[nH]c12 (stereo not drawn)	58%	-6%	.
COc1ccc2c(c1)OC[C@H]1[C@H]2N2C(=O)c3cc(OC)c(OC)cc3NC(=O)[C@@]2(C)[C@H]1c1ccccc1	?	?	7.1µM*
SMILES	VACV Venus inh	VACV mCherry inh	HCV inh
O=C(/C=C/c1cc[n+](CC(=O)c2ccc3cccc4c3c2CC4)cc1)c1ccc2cccc3c2c1CC3	6%	5%	6.3µM*
COc1ccc(C2N(c3ccc4c(c3)OCCO4)C(=O)C2(F)F)cc1OC (stereo not drawn)	-17%	-18%	-22%
CCCn1nc(NC(=O)COC)c2cc3cccc(C)c3nc21	-23%	-16%	11µM*
CC(=O)c1c(C)[nH]c(C(=O)NCc2ccccc2Cl)c1C	.	.	13µM*
CC(=O)Oc1ccc(C2=Cc3ccc(OC(C)=O)cc3OC2C)cc1 (stereo not drawn)	-16%	10µM*	?
COC(=O)c1cc(S(=O)(=O)N2CCN(c3ccccc3)CC2)c[nH]1	-12%	-8%	1%
O=C(Nc1ccc(Br)cc1F)c1cnn2c1NC(=C1CC1)C=C2C(F)F	-14%	-16%	.
COc1ccc(S(=O)(=O)N2CCCC(C(=O)N3CCN(Cc4ccccc4)CC3)C2)cc1Cl (stereo not drawn)	-29%	-19%	.
COc1ccccc1CC(=O)Nc1cccc(S(=O)(=O)N2CCOCC2)c1	-10%	-12%	?
NC(CCC(=O)NCS(=O)(=O)O)C(=O)O (stereo not drawn)	-6%	-8%	.
CCCOc1ccccc1NC(=O)Nc1ccccc1Cl	-11%	-3%	?
COc1ccc(N2CCN(C(=O)c3ccc(CNS(=O)(=O)c4cccc(OC)c4)cc3)CC2)cc1	-22%	?	3.5µM*
NC(=S)NN=C1c2ccccc2-c2c(F)c(F)c(F)c(F)c21	-24%	-9%	?
Cc1cc(N2CCN(c3nc4ccccc4s3)CC2)n2ncnc2n1	.	.	3.2µM*
COc1ccc(OC)c(CN2C[C@H](Sc3ccc(F)cc3)C[C@H]2C(=O)N(C)C)c1	-11%	-18%	.
COc1ccc(NC(=O)N2CCCC(c3nc(-c4ccc(C(C)C)cc4)no3)C2)cc1 (stereo not drawn)	.	.	10µM*
Cc1cc(F)ccc1S(=O)(=O)Nc1ccccc1C(=O)Nc1ccccc1-c1nc2ccccc2[nH]1	?	?	7.9µM*
O=C(CN1C2=NCCCN2c2ccccc21)c1cccc(Br)c1	-19%	?	?
CC(C)c1ccc(NC(=O)[C@@H]2CCC(=O)N2C2OC(=O)c3ccccc32)cc1 (stereo partly drawn)	2%	-7%	-5%
COc1ccc(NC(=O)CN(c2ccccc2F)S(=O)(=O)c2ccc(C)cc2)c(OC)c1	.	.	11µM*
COC(=O)C1=C(C)N(Cc2ccccc2)C(=NCCc2ccccn2)N[C@H]1c1cccc(C(F)(F)F)c1	?	-18%	?
CCN(CC)C(=O)CSC(Nc1ccc(F)cc1)=C(C#N)C#N	40%	i	0%
COc1ccc(/C=N/N(c2ccccc2)c2ccccc2)cc1O	.	.	-13%
COC(=O)C1=C(C)N(Cc2ccccc2)C(=NCCc2cccnc2)N[C@H]1c1ccc(Br)cc1	13µM*	?	2.8µM*
Cc1nn(C)c(C(=O)N/N=C/c2cccnc2)c1Br	-7%	-3%	5%
SMILES	VACV Venus inh	VACV mCherry inh	HCV inh
COC(=O)[C@H](NC(=O)c1cc(-c2ccccc2)nc2ccccc12)c1ccccc1	-5%	-11%	35µM*
O=C(NCc1cccnc1)c1ccc(Cl)c(Cl)c1	-23%	.	6%
CCOc1ccc(Br)cc1C(=O)N/N=C/c1c[nH]c2ccccc12	.	.	13µM*
CN1CCN(c2ccc(NC(=S)NC(=O)c3cccc4ccccc34)cc2)CC1	.	.	11µM*
COc1ccc(-c2cc(C)nc3c(-c4ccccc4)cnn23)cc1	-11%	-13%	11µM*
COc1ccc(-c2ccc3c(c2)S(=O)(=O)c2cccc(C(=O)NCCOc4ccccc4Cl)c2C3=O)cc1OC	7.9µM*	?	?
CC(=O)c1ccc2c(c1)OCO2	12%	2%	-14%
COc1cccc(O)c1CN1CCC(C(=O)Nc2ccc(Oc3cccnc3)cc2)CC1	-17%	i	?
COc1cc(CNc2nc(C)c(-c3ccn(C4Cc5ccccc5C4)n3)s2)cc2c1OCO2	-29%	-8%	.
Cc1cc(/C=N/NC(N)=S)c(C)n1-c1ccc(Br)cc1	-7%	-7%	-8%

Screening data: PubChem, National Center for Advancing Translational Sciences (NCATS)
